From PubChem
Many of the other results were omitted from the sample, so hits are more common in it than they were.
Pf Dd2 growth: inhibitors of Plasmodium falciparum Dd2 growth; P. falciparum Dd2 growth, SYBR Green, 72 h; Potency, µM (top dose mostly 28.9 µM), for the others: at the top dose activity, negative = inhibition, hits mostly inhibitors; actives 4.3% (n = 120,000); AID 1347417; active means well fitted inhibition curve with a large enough effect;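 further: plate controls were DMSO vehicle for no effect and reference drug for full effect; nearly all actives have a fitted effect of over 65% in size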
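Infected erythrocytes (Dd2, 0.3% parasitemia, 2.5% hematocrit final) are added to compound in RPMI-1640/Albumax II medium, grown 72 h at 37C in low oxygen, then lysed with saponin/Triton-X containing SYBR Green and read by fluorescence.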
An asterisk follows results filed as active; i = inactive; ! = not active in a repeat; [ ] = remark or other dose. Potency means the concentration at half of the fitted maximal effect.

SMILES	Pf Dd2 growth
COCCNC(=O)CCc1c(C)nn(-c2ccc(F)cc2)c1Oc1ccccc1C	-8%
O=C(NCC1CC1)c1cccc(OC2CN(C3CCCCCC3)C2)c1	-10%
C[C@H]1[C@@H]2[C@@H](O)[C@H]([C@H](C)C(=O)N3CCOCC3)CC[C@@]2(C)CC[C@@H]1NC(=O)c1cncnc1	-6%
C#CCN(C)CC[C@@H]1CC[C@H](O)[C@@H](C(=O)NC(C)C)O1	-12%[44.1 µM]
O=C(NC1CCCC1)N1c2ccccc2CC1c1nc(C2CC2)no1 (stereo unspecified)	0%[5.79 µM]
COc1ccc(-c2nc3nc(C)cc(Nc4cccc(C(F)(F)F)c4)n3n2)cc1	6%
CCN(C(=O)CSc1nc2ncccc2[nH]1)c1ccc(C(C)C)cc1	-24%
Cc1ccc(C2Cn3nnc(C(=O)N4CCN(C(=O)c5ccco5)CC4)c3CO2)cc1 (stereo unspecified)	-17%
CC(C)c1ccc(CC(=O)N2CCCc3ncc(C(=O)NCCN4CCCC4)cc32)cc1	-7%[44.1 µM]
COc1ccc2c(c1)c(=O)c(C(=O)c1ccc(Cl)cc1)cn2CC(=O)Nc1ccc2c(c1)OCO2	6%
CC(C)Cc1nn2c(=O)cc(COC(=O)c3ccc(NC(=O)c4cccs4)cc3)nc2s1	50%
CC(=O)N1C[C@@H]2CCCN3CCC[C@@H]([C@H]23)[C@H]1CCCC(=O)N1CCNC(=O)C1	7%
COc1ccc(Cl)cc1NC(=O)CCC1CCCN(C(=O)c2ccoc2C)C1 (stereo unspecified)	4µM*
O=C(NCCc1ccc(Cl)cc1)C1CCc2nnc(-c3ccc(Cl)nc3)n21 (stereo unspecified)	4µM*
COCC(=O)N1CCCC(C(=O)NCCCn2nc(C)c(Cl)c2C)C1 (stereo unspecified)	-12%
O=C(NCC1(COc2cnccn2)C[C@@H](O)[C@@H](O)C1)C1CCCC1 (stereo partly specified)	-6%[44.1 µM]
Cc1ccc(Cn2c(CN3CCC(C(=O)NCCc4ccccc4)CC3)cc3ccccc32)cc1	7.9µM*
O=C(OCc1ccccc1)N1CCC2(CC1)C(=NC1CCCC1)NC(=O)N2c1cc(F)cc(F)c1	i
O=C(NCc1ccncc1)C1CCC(=O)N(C2CCCCCC2)C1 (stereo unspecified)	1%
O=C(NC[C@H]1OC[C@@H](N(Cc2ccccc2)Cc2ccccc2)[C@@H]1O)c1ccccc1	i
COc1ccccc1CNC(=O)CC1CCCCN(C)C1=O (stereo unspecified)	i
CCOc1ccc(CCNC(=O)c2ccc(-n3c(C)cc4c3CCC(C)C4)cc2)cc1OCC (stereo unspecified)	8.9µM*
Cc1sc2c(c1C)c(=O)n(Cc1ccccc1)c(=O)n2CC(=O)N(C)c1ccccc1	29%
Clc1ccccc1C1(c2ccnc(-c3ccccc3)n2)CCNCC1	10µM*
CC(C)C(Oc1ccccc1)C(=O)N1CCc2c(ncnc2N(C)C)C1 (stereo unspecified)	-23%
SMILES	Pf Dd2 growth
CN(C)c1ccc(CN2C[C@@H](CN3CCCCC3)[C@@H](CO)C2)cn1	-18%
CCCCOc1ccc(-c2nonc2NC(=O)c2ccco2)cc1	42%
COc1ccc(-n2nc(C(=O)Nc3ccc(Br)cc3C)c3c4ccccc4n(C)c3c2=O)cc1	44%
O=C(Cc1ccsc1)N1CC(Oc2ccccc2-c2nc(-c3ccccc3)no2)C1	13µM*
Cc1nn(-c2ccc(C(F)(F)F)cc2)c(C)c1[C@@H]1C=C[C@@H](NC(=O)CC(C)(C)CC(=O)O)C1	i
Cc1cccc(C(=O)Nc2ccc3ncnc(N4CCCCC4)c3c2)c1	i
CCc1nc(-c2c3n(c(=O)n(CC(=O)Nc4ccc(C)cc4)c2=O)CCCC3)no1	i
COc1cccc(C(=O)N2CCc3nc(C)nc(-c4ccc(Cl)cc4)c3CC2)c1	i
O=C(Cn1ccn2nc(-c3ccc(F)cc3)c(CO)c2c1=O)Nc1cccc(Cl)c1	-12%
Cc1ccc([S+](=O)([O-])NC[C@@H]2CC[C@H]3C[C@@H]2C3(C)C)cc1	i
CC(C)CC(N)c1nnc2n1CCNCC2 (stereo unspecified)	0%
COc1cccc(-c2ccccc2NC(=O)C2CCN(Cc3cc(OC)ccc3O)CC2)c1	2.2µM*
COc1ccc2c(CNCc3ccc(C)o3)c(C(=O)O)n(Cc3ccccc3)c2c1	-16%
Cc1cnc(C(=O)N2CCC3(CC2)CC(N(Cc2ccc(F)cc2)C2CC2)CCO3)cn1 (stereo unspecified)	-6%
CNC(=O)[C@@H](c1ccccc1F)N1CCC[C@H]1C(=O)N(C)Cc1ccccc1	i
CCOc1ccccc1NC(=O)CN1C(=O)NC2(CCCCC2)C1=O	i
CC(C)c1ccc(N2C(=O)[C@@H]3C[C@@H](NC(=O)C4CCN(c5nccc(C(F)(F)F)n5)CC4)CCN3C2=O)cc1	i
COc1ccc(CN2CCC3(CC2)OC(=O)N(Cc2ccccc2C#N)C3(C)c2ccccc2)cc1O (stereo unspecified)	-16%
CC1(CCCCc2ccccc2)COc2ccc(C(=O)NC3CCOCC3)cc2N1 (stereo unspecified)	-25%[44.1 µM]
Cn1cc(-c2cc(=O)c3ccnc(Nc4ccc5[nH]ccc5c4)c3o2)cn1	7.1µM*
CC(C)(O)CCc1cccc(C(=O)N2CCC(CCn3cccn3)CC2)c1	-9%
O=c1c2cc(-c3ccccc3)nn2ccn1CC(O)c1ccccc1 (stereo unspecified)	i
COc1cc(C)c(CN2CCCn3nc(C(=O)N4CCCC4)cc3C2)cc1C	-14%
CN1c2cc(C(=O)Nc3ccc(F)cc3)ccc2C(=O)N2CCCCCC21 (stereo unspecified)	i
CC1=C[C@@H](CN(C)Cc2cccnc2)[C@H](C(C)C)C[C@H]1Cc1nnc(-c2ccc([N+](=O)[O-])cc2)o1	4.5µM*
SMILES	Pf Dd2 growth
Cc1ccn2c(Nc3ccc4c(c3)OCCO4)c(-c3ccccc3O)nc2c1	11µM*
O=C1CCN(S(=O)(=O)c2ccccc2)CCCN(Cc2ccccn2)CCN1	i
O=C(Nc1cccc(Cl)c1)N1CC2CCCN2c2ccccc21 (stereo unspecified)	8.9µM*
COCCNC(=O)CC(c1ccc(OC)c(OC)c1)c1c[nH]c2ccccc12 (stereo unspecified)	i
Cc1ccc(Cl)cc1N1CCN(C(=O)C2CCCN(Cc3nc(-c4cccc(Cl)c4)oc3C)C2)CC1 (stereo unspecified)	-4%
CC(C)c1nccn1CCCNC(=O)c1ccc(N2CCCC(CO)C2)nc1 (stereo unspecified)	-1%
COc1ccc(-c2nc(-c3c(C)noc3C)cc3c2cc(-c2ccccc2)n3C)cn1	-26%[44.1 µM]
N#Cc1ccccc1CN1CCNc2nc(CNCc3ccc4c(c3)OCO4)n(Cc3ccccc3)c2C1=O	6.3µM*
Cc1nnc2n1CCC(NC(=O)c1cc(C3CC3)[nH]n1)CC2 (stereo unspecified)	49%
COCC1CN(C(=O)CCc2cccc(OC)c2)CC12CCNCC2 (stereo unspecified)	33%
Cc1ccc(CNC(=O)N2CCn3nnc(CCC(=O)NC4CC4)c3C2)cc1	-7%
O=C(CN1CCn2nc(C(O)C3CC3)cc2C1)N1CCc2ccccc21 (stereo unspecified)	-28%
Cc1nc2c(c(-c3ccc(O)cc3)n1)CN(Cc1ccc(F)cc1)CC2	-6%
Cc1cc(Br)cc2c1N(Cc1ccccc1OC(C)C)C(=O)C2=O	11µM*
COc1ccc(CNC(=O)C(C)n2ccc3cc(S(=O)(=O)N4CCCC4)ccc32)cc1OC (stereo unspecified)	i
CCC(=O)N1c2ccccc2CC1C(=O)NCCCN1CCN(c2ccc(F)cc2)CC1 (stereo unspecified)	-13%
Cc1ccc(-c2nc3ncccn3c2Nc2ccc3c(c2)OCCO3)cc1	-21%
CCCC1=Nc2cc(C(=O)NCCc3ccccc3)ccc2Sc2ccc(C)cc21	6.3µM*!
CC(C)(C)OC(=O)N1CC(NCc2ccc(C(F)(F)F)cc2)C1	-7%
Cc1cc(Cl)ccc1-c1ccccc1C=O	-26%[44.1 µM]
CC(=O)N1CCc2c(sc3c2c(=O)n(-c2ccccc2)c(=O)n3CC(=O)Nc2cccc(C)c2)C1	-28%
O=C(N1C[C@@H](CO)[C@H](c2ccncc2)C1)C1(c2ccccc2)CC1	-7%
COc1ccc(C(=O)NCCn2cccc2-c2nc(-c3ccccc3)no2)cc1F	5µM*
